Assay outcomes (PubChem BioAssay)
Hits are enriched below; roughly 3.4% of the tested compounds scored in any of these assays.
pPAFAH FP inh: pPAFAH enzyme inhibitors, primary screen, biochemical, fluorescence polarization, human; Platelet-activating factor acetylhydrolase (Homo sapiens), Q13093; recombinant pPAFAH, FP-rhodamine probe fluorescence polarization; inhibition, % at 3.39 µM; hit rate 1.5% among 330,000; AID 463082, 2010;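 active = inhibition above the mean inhibition across the screen plus 3 SD, cut at about 25% in these data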;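 also: inhibitors block binding of the rhodamine activity-based probe so polarization drops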
Target sequence (Q13093 whole entry, looked up): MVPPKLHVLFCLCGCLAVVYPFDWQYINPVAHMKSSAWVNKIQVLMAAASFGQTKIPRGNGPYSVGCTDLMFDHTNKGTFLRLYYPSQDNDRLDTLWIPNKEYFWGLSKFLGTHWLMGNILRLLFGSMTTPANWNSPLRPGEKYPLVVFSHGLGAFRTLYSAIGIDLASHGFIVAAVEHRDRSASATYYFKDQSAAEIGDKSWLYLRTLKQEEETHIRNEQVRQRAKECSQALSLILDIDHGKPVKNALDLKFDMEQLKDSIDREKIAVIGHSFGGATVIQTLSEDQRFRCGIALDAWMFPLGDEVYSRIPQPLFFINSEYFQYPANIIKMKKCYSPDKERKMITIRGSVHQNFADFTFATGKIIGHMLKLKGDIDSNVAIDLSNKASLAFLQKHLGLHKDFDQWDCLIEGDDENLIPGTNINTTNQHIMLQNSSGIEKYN
PP5 inh: PP5 phosphatase inhibitors, primary screen, biochemical, fluorescence; purified PP5c, OMFP substrate fluorescence; inhibition, % at 6.7 µM; AID 1987, 2009; hit rate 0.18% among 320,000;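 active = inhibition above the campaign's mean inhibition across all tested compounds plus 3 SD, cut at about 9.5% in these data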
PAFAH1B2 inh: PAFAH1B2 enzyme inhibitors, primary screen, biochemical, fluorescence polarization, human. recombinant PAFAH1B2, FP-rhodamine activity probe. inhibition, % at 3.39 µM. hit rate 1.2% among 340,000. AID 492953, 2010;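 active = inhibition above the mean of all tested compounds plus 3 SD, cut at about 24% in these data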
PAFAH2 inh: PAFAH2 enzyme inhibitors, primary screen, biochemical, fluorescence polarization, human. Platelet-activating factor acetylhydrolase 2, cytoplasmic (Homo sapiens), Q99487. recombinant PAFAH2, FP-rhodamine activity probe. inhibition, % at 3.39 µM. hit rate 0.99% among 340,000. AID 492956, 2010;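 active = inhibition above the mean over all tested compounds plus 3 SD, cut at about 30% in these data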;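 also: inhibitors block probe labeling of enzyme so polarization drops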
PP1 counter: PP1-alpha phosphatase inhibitors, primary screen, counter-screen for PP5 inhibitor project, biochemical, fluorescence, OMFP substrate, single point; Serine/threonine-protein phosphatase PP1-alpha catalytic subunit (Homo sapiens), P62136; purified PP1alpha; inhibition, % at 6.7 µM; hit rate 0.9% among 320,000; AID 2235, 2010;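 active = inhibition above the mean inhibition of all tested compounds plus 3 SD, computed separately for each screening campaign, cut at about 15% in these data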
PAFAH1B3 FP inh: PAFAH1B3 enzyme inhibitors, primary screen, biochemical, fluorescence polarization, human | AID 492972, 2010 | inhibition, % at 3.39 µM | recombinant PAFAH1B3, FP-rhodamine probe | Platelet-activating factor acetylhydrolase IB subunit alpha1 (Homo sapiens), Q15102 | hit rate 0.28% among 340,000;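 active = inhibition above the screen-wide average of all tested compounds plus 3 SD, cut at about 25% in these data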
pPAFAH confirm: pPAFAH (PLA2G7) enzyme inhibitors, confirmation, biochemical, fluorescence polarization, human | recombinant pPAFAH, FP-Rh probe fluorescence polarization | hit rate 72% among 2,300 | shares compounds with pPAFAH FP inh | inhibition, % at 3.39 µM | AID 463230, 2010;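 active = mean inhibition of the triplicate above the hit cutoff set for the earlier primary screen, cut at about 25% in these data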
Hits are given with their value; – = inactive; · = no result shown.

SMILES	pPAFAH FP inh	PP5 inh	PAFAH1B2 inh	PAFAH2 inh	PP1 counter	PAFAH1B3 FP inh	pPAFAH confirm
CC(CN1CCOCC1)OC(=O)Cc1ccc(Cl)cc1 (stereo not drawn)	53.6	–	–	–	–	–	–
O=C(CCSc1ccc(Cl)cc1)NCc1ccncc1	–	–	–	–	–	–	·
CC[C@]12c3[nH]c4ccc(OC)cc4c3CCN1C(=O)C(CC(=O)NCc1ccc(OC)c(OC)c1)C[C@@H]2C(=O)N1CCN(C(=O)C2CC2)CC1 (stereo partly drawn)	–	·	–	–	·	–	·
O=C(COC(=O)c1ccc([N+](=O)[O-])s1)Nc1ccc(Cl)cn1	–	–	–	–	–	–	·
Cn1ccnc1SCC(=O)c1cccc(Br)c1	–	–	–	–	–	–	·
COc1ccccc1-c1c(C)nn2c(C)cc(C)nc12	–	–	–	–	–	–	·
CCC(=O)N1CCN(c2nc3ccccc3s2)CC1	–	–	–	–	–	–	·
CC(C)(C)c1ccc(C(=O)Nc2sc3c(c2C(=O)O)CCC3)cc1	36.7	–	46.8	–	–	–	41.2
O=C(/C=C/c1ccc2c(c1)OCCCO2)c1ccccc1O	–	–	–	–	–	–	·
CCOCCCNC(=O)c1ccc(N2CCCC2)c(NS(=O)(=O)c2ccc(C)cc2)c1	52	–	–	–	–	–	–
CSc1nc(C)c(CCOC(=O)c2ccccc2)c(=O)[nH]1	–	–	–	–	–	–	·
CN(/N=C/c1ccc(O)cc1O)c1nc(-c2ccccc2)cc(-c2ccccc2)n1	36.6	–	–	–	–	–	–
O=C(CSc1ccc(-c2ccco2)nn1)c1cccc([N+](=O)[O-])c1	38	–	–	–	–	–	–
COc1ccc(C(=O)N2CCN(c3ccc(NC(=O)Cc4ccccc4)cc3)CC2)cc1	–	–	–	–	–	–	·
CCCCCCCc1nn2c(=O)cc(O)nc2s1	47	–	–	–	–	–	–
CCCCOc1ccc2c(c1)C(=O)c1cc(O)ccc1-2	–	–	–	–	–	–	·
C/C(CCc1ccc2c(c1)OCO2)=N\N=C1\NC(=O)CC(C(=O)Nc2ccc(C(=O)O)cc2)S1 (stereo not drawn)	·	·	–	–	·	–	·
Cc1ccc2ccccc2[n+]1CCCS(=O)(=O)[O-]	–	–	–	–	–	–	·
COc1ccc(CC(=O)Nc2cccc(/C(C)=N/NC(=O)c3cccc([N+](=O)[O-])c3)c2)cc1	80	–	–	–	–	–	–
CCOC(=O)[C@@H]1[C@H]2COc3ccccc3[C@@H]2N2C(=O)N(c3ccc(OC)cc3)C(=O)[C@]12C	–	–	–	–	–	–	·
CC(=O)OCCCNc1cc(SCc2ccco2)c2nonc2c1[N+](=O)[O-]	39	–	–	–	–	–	–
O=C(Oc1ccc2ccc(=O)oc2c1)C1CCCCC1	–	–	–	–	–	–	·
CCOC(=O)c1ccccc1NC(=O)COC(=O)CC1CCCCC1	–	–	–	–	–	–	·
C=CCN1C(=O)c2ccc(C(=O)Nc3ccccn3)cc2C1=O	–	–	–	–	–	–	·
Cc1ccc2ncnc(Oc3ncccc3[N+](=O)[O-])c2c1	–	–	–	–	–	–	·
CC(C)CCN1CCC(CN2C(=S)NC[C@@H]2Cc2ccccc2)CC1	·	·	–	–	·	–	·
COc1ccc(-c2csc(NC(=O)c3ccccc3C(=O)O)n2)cc1	–	–	–	–	–	–	·
Cc1cc(O)c(C=O)c2c1C(=O)Oc1c(CO)c(O)c3c(c1O2)C(O)OC3=O (stereo not drawn)	89	–	–	48	36	33	27
